Records with an inconclusive call do not appear. Active and inactive are the calls of the source. Calls come from the whole dose curve; as a rule, active = well fitted curve in the direction sought with a large enough effect; inconclusive = small, poorly fitted or top-dose-only effect, or another doubt; inactive = no such curve, though single readings can be large; an effect the other way counts as inactive or inconclusive.
Legend:
[1] = S16 Schwann cell viability assay (CellTiter-Glo assay) (AID 624031);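 note: native untransfected S16 rat Schwann cells; cellular ATP luminescence as a viability measure; nearly all actives have a fitted effect of over 70% in size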
Summary of the method: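 Following overnight culture in 10% FBS DMEM, parental S16 rat Schwann cells are dosed for 24 h at 37 °C. Viability is read as CellTiter-Glo luminescence and expressed as % activity relative to DMSO (0%) and no-cell wells.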

[2] = S16 Schwann cell PMP22 intronic element firefly luciferase assay (AID 624032); note: nearly all actives have a fitted effect of over 30% in size; note: potency is the fitted concentration of half-maximal effect
Summary of the method: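 Rat S16 Schwann cells stably carrying firefly luciferase driven by a PMP22 intronic element, in 10% FBS, treated 24 h at 37 C. ONE-Glo luminescence normalized to PTC124 control and DMSO (0%); curves classed by r2, magnitude and activity.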

3D7 = assay: qHTS profiling for inhibitors of Plasmodium falciparum proliferation (AID 504749); note: nearly all actives have a fitted effect of over 60% in size; note: potency is the fitted concentration of half-maximal effect; conditions: P. falciparum in erythrocytes, SYBR Green DNA, 72 h; series mostly up to 28.7 µM
Summary of the method: (§1)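 P. falciparum-infected erythrocytes (0.3% parasitemia, 2.5% hematocrit) incubated with compound 72 h at 37 C, 5% CO2. Parasite DNA detected by SYBR Green after lysis, overnight at room temperature; normalised to 0.29 uM artemisinin and DMSO.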

AA1029 = assay: as above; conditions: P. falciparum in erythrocytes, SYBR Green DNA, 72 h; series mostly up to 28.7 µM
Summary of the method: as §1

ATS189 = assay: as above; conditions: P. falciparum in erythrocytes, SYBR Green DNA, 72 h; series mostly up to 28.7 µM
Summary of the method: as §1

ATS95 = assay: as above; conditions: P. falciparum in erythrocytes, SYBR Green DNA, 72 h; series mostly up to 28.7 µM
Summary of the method: as §1

CP185 = assay: as above; conditions: P. falciparum in erythrocytes, SYBR Green DNA, 72 h; series mostly up to 28.7 µM
Summary of the method: as §1

CP192 = assay: as above; conditions: P. falciparum in erythrocytes, SYBR Green DNA, 72 h; series mostly up to 28.7 µM
Summary of the method: as §1

CP211 = assay: as above; conditions: P. falciparum in erythrocytes, SYBR Green DNA, 72 h; series mostly up to 28.7 µM
Summary of the method: as §1

CP238 = assay: as above; conditions: P. falciparum in erythrocytes, SYBR Green DNA, 72 h; series mostly up to 28.7 µM
Summary of the method: as §1

CP250 = assay: as above; conditions: P. falciparum in erythrocytes, SYBR Green DNA, 72 h; series mostly up to 12.8 µM
Summary of the method: as §1

CP269 = assay: as above; conditions: P. falciparum in erythrocytes, SYBR Green DNA, 72 h; series mostly up to 28.7 µM
Summary of the method: as §1

CP286 = assay: as above; conditions: P. falciparum in erythrocytes, SYBR Green DNA, 72 h; series mostly up to 28.7 µM
Summary of the method: as §1

DFO2036 = assay: as above; conditions: P. falciparum in erythrocytes, SYBR Green DNA, 72 h; series mostly up to 28.7 µM
Summary of the method: as §1

ECU = assay: as above; conditions: P. falciparum in erythrocytes, SYBR Green DNA, 72 h; series mostly up to 28.7 µM
Summary of the method: as §1

FAB9 = assay: as above; conditions: P. falciparum in erythrocytes, SYBR Green DNA, 72 h; series mostly up to 28.7 µM
Summary of the method: as §1

HB3 = assay: as above; conditions: P. falciparum in erythrocytes, SYBR Green DNA, 72 h; series mostly up to 28.7 µM
Summary of the method: as §1

N140 = assay: as above; conditions: P. falciparum in erythrocytes, SYBR Green DNA, 72 h; series mostly up to 28.7 µM
Summary of the method: as §1

TAB109 = assay: as above; conditions: P. falciparum in erythrocytes, SYBR Green DNA, 72 h; series mostly up to 12.8 µM
Summary of the method: as §1

CP315 = assay: as above; conditions: P. falciparum in erythrocytes, SYBR Green DNA, 72 h; series mostly up to 28.7 µM
Summary of the method: as §1

Structure (SMILES)	Potency [1]	Potency [2]	Potency (3D7)	Potency (AA1029)	Potency (ATS189)	Potency (ATS95)	Potency (CP185)	Potency (CP192)	Potency (CP211)	Potency (CP238)	Potency (CP250)	Potency (CP269)	Potency (CP286)	Potency (DFO2036)	Potency (ECU)	Potency (FAB9)	Potency (HB3)	Potency (N140)	Potency (TAB109)	Potency (CP315)
CC(C)CC(CN)CC(=O)O (stereo not drawn)	inactive	inactive	–	–	–	–	–	–	–	–	–	–	–	–	–	–	–	–	–	–
C=CC1CN2CCC1CC2C(OC(=O)OCC)c1ccnc2ccc(OC)cc12 (stereo not drawn)	inactive	inactive	2.51 µM (active)	5.01 µM (active)	5.62 µM (active)	3.98 µM (active)	8.91 µM (active)	6.75 µM (active)	15.1 µM (active)	8.91 µM (active)	12.6 µM (active)	9.53 µM (active)	5.01 µM (active)	6.31 µM (active)	3.98 µM (active)	10 µM (active)	6.31 µM (active)	11.2 µM (active)	4.47 µM (active)	–
O=C1C=C2C=CC3C[C@@]2(O1)C1CCCCN31 (stereo partly drawn)	inactive	0.51 µM (active)	12.6 µM (active)	12.6 µM (active)	11.2 µM (active)	10 µM (active)	–	–	13.5 µM (active)	11.2 µM (active)	12.6 µM (active)	15.1 µM (active)	11.2 µM (active)	12.6 µM (active)	11.2 µM (active)	–	11.2 µM (active)	12.6 µM (active)	5.01 µM (active)	16.9 µM (active)
CC([C@H](O)c1ccccc1)N(C)C (stereo partly drawn)	inactive	inactive	inactive	inactive	inactive	inactive	inactive	inactive	inactive	inactive	inactive	inactive	inactive	inactive	inactive	inactive	inactive	inactive	inactive	inactive
